Laboratory results: PMC11574364

Legend:
Test in all cases: protein domain microarray probed with biotinylated miRNA; Domain array: 20 mM Tris-HCl pH 7.4, 200 mM KCl, 0.2 mM EDTA, 0.05% NP40, 2 ug/ul heparin, overnight 4 C. ORF array: PBS pH 7.0 with RNase inhibitor, 100 ng RNA; high values mean tight binding
Conditions in all cases: ssRNA
KHSRP(1-4) = target: T1, KHSRP(1-4) (Homo sapiens, UniProt Q92945)
T1 sequence: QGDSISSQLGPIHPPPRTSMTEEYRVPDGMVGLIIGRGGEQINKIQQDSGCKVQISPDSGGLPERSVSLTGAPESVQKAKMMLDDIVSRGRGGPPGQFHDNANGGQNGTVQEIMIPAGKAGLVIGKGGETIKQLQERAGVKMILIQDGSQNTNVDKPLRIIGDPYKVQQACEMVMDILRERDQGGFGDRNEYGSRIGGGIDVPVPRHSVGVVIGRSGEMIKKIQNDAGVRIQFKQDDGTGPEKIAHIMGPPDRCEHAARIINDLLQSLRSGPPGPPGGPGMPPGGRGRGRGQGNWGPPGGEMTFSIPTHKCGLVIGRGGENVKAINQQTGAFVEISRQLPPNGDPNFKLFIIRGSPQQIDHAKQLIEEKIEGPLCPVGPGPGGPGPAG

RALY = RALY (Homo sapiens, UniProt Q9UKM9)
U1SNRNPBP = target: T2, U1SNRNPBP (Homo sapiens, UniProt Q16560)
T2 sequence: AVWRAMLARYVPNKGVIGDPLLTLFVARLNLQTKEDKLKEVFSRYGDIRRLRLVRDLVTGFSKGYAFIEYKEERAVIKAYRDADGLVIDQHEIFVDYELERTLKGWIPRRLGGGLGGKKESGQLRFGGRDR

RBM47 = target: T3, RBM47 (Homo sapiens, UniProt A0AV96)
T3 sequence: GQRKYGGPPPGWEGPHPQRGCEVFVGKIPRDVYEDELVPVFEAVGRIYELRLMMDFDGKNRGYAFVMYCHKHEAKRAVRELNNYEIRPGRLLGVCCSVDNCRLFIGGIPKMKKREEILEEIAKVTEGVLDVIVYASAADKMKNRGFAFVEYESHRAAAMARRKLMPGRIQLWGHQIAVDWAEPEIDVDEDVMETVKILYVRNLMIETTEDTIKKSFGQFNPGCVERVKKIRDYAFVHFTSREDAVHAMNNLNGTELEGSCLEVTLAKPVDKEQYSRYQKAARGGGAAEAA

RBMS2 = target: T4, RBMS2 (Homo sapiens, UniProt Q15434)
T4 sequence: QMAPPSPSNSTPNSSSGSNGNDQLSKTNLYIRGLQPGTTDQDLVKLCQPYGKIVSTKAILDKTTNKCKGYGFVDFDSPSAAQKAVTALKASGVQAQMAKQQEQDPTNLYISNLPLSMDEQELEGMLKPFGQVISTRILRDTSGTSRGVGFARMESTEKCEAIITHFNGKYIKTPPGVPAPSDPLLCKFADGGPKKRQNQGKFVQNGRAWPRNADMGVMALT

STRBP(1) = target: T5, STRBP(1) (Homo sapiens, UniProt Q96SI9)
T5 sequence: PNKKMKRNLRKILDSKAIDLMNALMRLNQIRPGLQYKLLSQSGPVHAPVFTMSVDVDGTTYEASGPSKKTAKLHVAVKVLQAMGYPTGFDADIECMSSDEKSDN

RBM25 = RBM25 (Homo sapiens, UniProt P49756)
RBM21 = target: T6, RBM21 (Homo sapiens, UniProt Q9H6E5)
T6 sequence: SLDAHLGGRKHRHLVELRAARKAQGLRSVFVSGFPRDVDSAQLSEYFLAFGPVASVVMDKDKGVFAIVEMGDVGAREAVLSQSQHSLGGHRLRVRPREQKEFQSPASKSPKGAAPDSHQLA

SART3 = target: T7, SART3 (Homo sapiens, UniProt Q15020)
T7 sequence: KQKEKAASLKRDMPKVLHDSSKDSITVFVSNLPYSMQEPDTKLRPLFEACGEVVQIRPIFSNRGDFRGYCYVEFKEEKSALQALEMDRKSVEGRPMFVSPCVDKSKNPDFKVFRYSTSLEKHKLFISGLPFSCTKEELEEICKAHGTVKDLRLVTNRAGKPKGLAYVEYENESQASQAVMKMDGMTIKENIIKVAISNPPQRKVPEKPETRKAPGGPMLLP

STAU1(1) = STAU1(1) (Homo sapiens, UniProt O95793)
Chain of STAU1(1) (O95793 52-182): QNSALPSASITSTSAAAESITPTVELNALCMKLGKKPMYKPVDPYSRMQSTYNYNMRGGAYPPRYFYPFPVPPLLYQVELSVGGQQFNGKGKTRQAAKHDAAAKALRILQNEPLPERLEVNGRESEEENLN

Chain of RBM25 (P49756 67-185): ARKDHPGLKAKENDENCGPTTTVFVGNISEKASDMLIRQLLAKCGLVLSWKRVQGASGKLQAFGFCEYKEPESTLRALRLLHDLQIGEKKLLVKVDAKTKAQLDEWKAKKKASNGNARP
Chain of RALY (Q9UKM9 1-115): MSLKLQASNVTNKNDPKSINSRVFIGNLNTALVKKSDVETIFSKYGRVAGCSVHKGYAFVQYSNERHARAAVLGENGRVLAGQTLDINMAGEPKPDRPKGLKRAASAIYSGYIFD

Row | Sequence | binding signal (KHSRP(1-4)) [fluorescence intensity] | binding signal (RALY) [fluorescence intensity] | binding signal (U1SNRNPBP) [fluorescence intensity] | binding signal (RBM47) [fluorescence intensity] | binding signal (RBMS2) [fluorescence intensity] | binding signal (STRBP(1)) [fluorescence intensity] | binding signal (RBM25) [fluorescence intensity] | binding signal (RBM21) [fluorescence intensity] | binding signal (SART3) [fluorescence intensity] | binding signal (STAU1(1)) [fluorescence intensity]
1 | UAGCUUAUCAGACUGAUGUUGA | 192 ± 3.5 | 591 ± 33.9 |  |  |  |  |  |  |  | 
2 | CAGUGCAAUGAUGAAAGGGCAU | 675 ± 8.46 | 332 ± 5.22 | 46.4 ± 1.24 | 26.2 ± 2.96 | 39 ± 3.47 | 37.99 ± 0.283 | 36 ± 0.488 | 38.1 ± 3.22 | 29.6 ± 6.57 | 
3 | UGAGGUAGUAGGUUGUGUGGUU | 992.47 ± 0.686 | 1730 ± 54.9 | 130 ± 6.12 | 53 ± 7.04 | 95.1 ± 1.34 | 125 ± 14.3 | 98.3 ± 20.9 | 63.5 ± 6.73 | 113 ± 30.2 | 69.7 ± 6.19
4 | UGAGGUAGUAGGUUGUAUAGUU | 419 ± 11.8 | 789 ± 24.3 |  |  | 24.7 ± 2.59 |  |  |  |  | 
5 | AGAGGUAGUAGGUUGCAUAGUU | 951 ± 76.8 | 1628 ± 11.4 | 63.6 ± 1.29 | 29.82 ± 0.276 | 79.9 ± 6.82 | 34.2 ± 1.84 | 39.5 ± 3.96 | 34.33 ± 0.0778 | 36.8 ± 2.71 | 25.68 ± 0.0778
6 | UGAGGUAGUAGGUUGUAUGGUU | 786 ± 28.3 | 1750 ± 31.6 | 99.4 ± 1.25 | 41.2 ± 0.636 | 91.7 ± 4.18 | 62.8 ± 0.686 | 63.1 ± 0.806 | 53.6 ± 2.81 | 51.5 ± 2.31 | 44.5 ± 1.05
